Hits are enriched below; roughly 7.5% of the tested compounds scored in any of these assays.
SMN2 splice up: qHTS Assay for Enhancers of SMN2 Splice Variant Expression; HEK293 SMN2-luciferase splicing reporter, luminescence, 30-36 h; Potency, µM (series often up to 46.1 µM), for inactives: top-dose activity change, positive = activation, usual class: activators; 2.8% of 210,000 active; further: % of control where 0% means no effect; nearly all actives have a fitted effect of over 55% in size
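HEK293 cells carry an SMN2 minigene-luciferase reporter in which exon 7 inclusion puts luciferase in frame. Cells were seeded at 2000 cells/well, attached for 10-12 hours, then exposed to compounds for 30-36 hours at 37C before ONE-Glo luminescence.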
FLuc counter: qHTS profiling assay for firefly luciferase inhibitor/activator using purifed enzyme and Km concentrations of substrates (counterscreen for miR-21 project); Luciferin 4-monooxygenase (Photinus pyralis), P08659; purified FLuc, Km substrates, luminescence inhibition; Potency, µM (titrated, usually from 57.5 µM), inactives show at the highest dose activity change, negative = inhibition, hits mostly inhibitors; 6.9% of 360,000 active;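 further: plate controls were vehicle for no effect and reference inhibitor for full effect; nearly all actives have a fitted effect of over 55% in size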
Target sequence (P08659 whole entry, looked up): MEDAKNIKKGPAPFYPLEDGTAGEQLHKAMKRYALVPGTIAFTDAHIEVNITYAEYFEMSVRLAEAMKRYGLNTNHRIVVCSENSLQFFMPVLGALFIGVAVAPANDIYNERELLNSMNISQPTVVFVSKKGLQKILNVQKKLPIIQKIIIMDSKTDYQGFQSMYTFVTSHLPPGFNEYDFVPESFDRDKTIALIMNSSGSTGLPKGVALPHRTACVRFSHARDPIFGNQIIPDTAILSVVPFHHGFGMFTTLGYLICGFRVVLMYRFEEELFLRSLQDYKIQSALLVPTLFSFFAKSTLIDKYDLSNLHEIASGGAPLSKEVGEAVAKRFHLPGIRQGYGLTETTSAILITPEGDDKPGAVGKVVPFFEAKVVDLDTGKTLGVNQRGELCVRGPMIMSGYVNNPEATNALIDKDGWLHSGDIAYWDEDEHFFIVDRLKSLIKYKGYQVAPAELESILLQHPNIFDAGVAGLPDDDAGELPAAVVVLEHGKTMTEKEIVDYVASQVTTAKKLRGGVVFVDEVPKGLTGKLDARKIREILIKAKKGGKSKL
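Purified P. pyralis luciferase, 10 nM final, with Km-level 10 uM D-luciferin and 10 uM ATP in 50 mM Tris acetate pH 7.5, 10 mM Mg acetate, 0.01% Tween-20, 0.05% BSA; 6-point qHTS titration about 60 µM downward; luminescence read.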
Luc counter: Counterscreen for Luciferase (Kinase-Glo TM) Inhibition; Potency, µM (series often up to 38.3 µM), for inactives: at the highest dose activity change, negative = inhibition, actives largely listed as inhibitors; Luciferin 4-monooxygenase (Photuris pensylvanica), Q27757; AID 1379, 2008; Kinase-Glo luciferase, ATP luminescence, 8 min; 0.28% of 200,000 active; further: on the % scale 0 is the no-effect control and ±100 the full control effect; nearly all actives have a fitted effect of over 60% in size
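Compounds were added to a substrate mix at pH 7.2 (50 mM imidazole, 10 uM ATP, within the enzyme's linear range), followed by Kinase-Glo detection reagent; luminescence was measured after 8 minutes at ambient temperature.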
NPC1 prom act: qHTS Assay for NPC1 Promoter Activators | Huh7 NPC1 promoter luciferase reporter, 24 h | Potency, µM (titrated, usually from 9.22 µM), without a hit: top-dose activation, hits mostly activators | 2.4% of 320,000 active; further: % of control where 0% means no effect; nearly all actives have a fitted effect of over 60% in size
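Luminescence from an NPC1 promoter-driven luciferase reporter in stably transfected Huh7 cells was measured after 24 h compound treatment at 37 °C, followed by 10 min ambient incubation with luciferase detection reagent.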
Rab9 promoter act: qHTS Assay for Rab9 Promoter Activators. Huh7 Rab9 promoter-luciferase reporter, luminescence, 24 h. Potency, µM (highest dose often 9.22 µM), inactives show at the highest dose activation, negative = inhibition, most hits filed as activators. AID 485297, 2010. 2.8% of 320,000 active; further: % of control where 0% means no effect; nearly all actives have a fitted effect of over 60% in size
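Cell-based reporter: Huh7 stable for Rab9 promoter-driven luciferase, plated in reduced-serum medium with 10% FBS at 1500 cells/well, compound-treated 24 h at 37 °C, luminescence read after 10 min reagent.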
ELG1 genotox: qHTS screen for small molecules that induce genotoxicity in human embryonic kidney (HEK293T) cells expressing luciferase-tagged ELG1; AID 504466, 2011; HEK293T ELG1-luciferase reporter, luminescence, 16 h; Potency, µM (top dose mostly 46 µM), without a hit: top-dose activity change, positive = activation, hits mostly activators; 1.3% of 330,000 active; further: % of control where 0% means no effect; nearly all actives have a fitted effect of over 60% in size
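DMSO vehicle served as control against compound-treated ELG1-luciferase HEK293T cells; exposure lasted 16 hr at 37 °C and 5% CO2, followed by ONE-Glo luminescence detection after 30 min.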
Active calls of the source: *. The call rests on the fitted dose curve; in most records, active means well fitted curve in the direction sought with a large enough effect; inconclusive means small, poorly fitted or top-dose-only effect, or another doubt; inactive means no such curve, though single readings can be large; an effect the other way counts as inactive or inconclusive. Potency means the concentration at half of the fitted maximal effect.

`CCOc1ccc(-c2cc(C(=O)NCCc3ccccc3)c3c(-c4ccc(C)cc4)[nH]nc3n2)cc1` gave FLuc counter -12%.
For CCSc1nnc(NC(=O)c2ccccc2)s1 the results were SMN2 splice up 11µM*, FLuc counter 13µM*, Luc counter -5%, NPC1 prom act 3.5µM*, Rab9 promoter act 3.2µM* and ELG1 genotox inconclusive.
Screening Cc1noc(C)c1C(=O)OCC(=O)c1cc(C)n(Cc2ccccc2Cl)c1C returned SMN2 splice up -21%, FLuc counter 11µM*, Luc counter -10%, NPC1 prom act inconclusive, Rab9 promoter act inconclusive and ELG1 genotox 16µM*.
`Cc1ccc(C(=O)COC(=O)c2ccc(Br)o2)cc1C` gave SMN2 splice up 10%, FLuc counter 11µM*, Luc counter 3%, NPC1 prom act 2%, Rab9 promoter act 16% and ELG1 genotox 4%.
Screening CC(C)Cc1nnc(NC(=O)c2ccc(N3CCCC3=O)cc2)s1 returned FLuc counter -8%, NPC1 prom act 0%, Rab9 promoter act -4% and ELG1 genotox 0%.
For O=C(N/N=C/c1ccc(-c2ccccc2Cl)o1)c1ccccc1 the results were SMN2 splice up inconclusive, FLuc counter 13µM*, Luc counter 1%, NPC1 prom act 0%, Rab9 promoter act 16% and ELG1 genotox 18%.
For COC(=O)c1ccc(NC(=O)CC2C(=O)N(c3cccc(C)c3)C(=O)N2C2CCCC2)cc1 (stereo unspecified) the results were FLuc counter -6%.
For COc1ccc(NC(=O)CSc2ccccn2)cc1 the results were SMN2 splice up inconclusive, FLuc counter inconclusive, Luc counter -4%, NPC1 prom act 21%, Rab9 promoter act inconclusive and ELG1 genotox 16%.
Screening O=C(CSc1ncnc2ccccc12)c1ccc2c(c1)OCCO2 returned FLuc counter 3.4µM*, NPC1 prom act inconclusive, Rab9 promoter act 2.8µM* and ELG1 genotox inconclusive.
Screening O=C(O)Cc1cn(-c2ccccc2)nc1-c1ccccc1 returned SMN2 splice up 0%, FLuc counter -23%, Luc counter 4%, NPC1 prom act 2%, Rab9 promoter act -6% and ELG1 genotox 0%.
CNC(C)C#Cc1ccc2sc3cccc(OC)c3c(=O)c2c1 (stereo unspecified) was read as FLuc counter inconclusive, NPC1 prom act 6%, Rab9 promoter act 18% and ELG1 genotox 5%.
Screening COc1ccc(-c2nc3ccccc3c(=O)o2)cc1OC returned SMN2 splice up 7%, FLuc counter 8.5µM*, Luc counter -6%, NPC1 prom act 10%, Rab9 promoter act 17% and ELG1 genotox 10%.
COc1ccc2nc(C)cc(Nc3ccccc3O)c2c1 was read as FLuc counter -1%, Luc counter 0%, NPC1 prom act 1%, Rab9 promoter act -10% and ELG1 genotox -7%.
`O=c1[nH]c2ccccc2c(O)c1-c1cc2ccccc2oc1=O` gave SMN2 splice up -9%, FLuc counter -17%, Luc counter -2%, NPC1 prom act -5%, Rab9 promoter act 1% and ELG1 genotox 3%.
Screening O=C(c1ccccc1)n1nc(-c2ccc(Cl)cc2)nc1NCc1ccco1 returned SMN2 splice up inconclusive and FLuc counter 2%.
Screening Fc1ccc2nc3[nH]c4ccccc4c3nc2c1 returned SMN2 splice up 16µM*, FLuc counter 1.9µM*, Luc counter -8%, NPC1 prom act 3.2µM*, Rab9 promoter act 3.2µM* and ELG1 genotox inconclusive.
CCOC(=O)N1CCC(N2Cc3cccc(C(=O)Nc4ccc(CC)cc4)c3C2=O)CC1 was read as SMN2 splice up 7%, FLuc counter 12µM*, Luc counter 17%, NPC1 prom act 0%, Rab9 promoter act 1% and ELG1 genotox -15%.
`COc1ccc(OC)c(NC(=O)Cn2c(=O)cc(C)c3c(C)nn(-c4cccc(Cl)c4C)c32)c1` gave FLuc counter -5%.
Screening COc1ccc(/C=N/Nc2ncnc3sc4c(c23)CCCC4)cc1OC returned SMN2 splice up 21%, FLuc counter 2.7µM*, Luc counter -2%, NPC1 prom act 11%, Rab9 promoter act 8% and ELG1 genotox 0%.
Screening CCc1noc(C)c1C(=O)Nc1cc(Cl)ccc1N1CCOCC1 returned FLuc counter 1%, NPC1 prom act 1%, Rab9 promoter act 2% and ELG1 genotox 10%.
`CCOC(=O)c1cnc(-c2ccccc2)nc1C(F)(F)F` gave SMN2 splice up -4%, FLuc counter inconclusive, Luc counter -2%, NPC1 prom act -2%, Rab9 promoter act 6% and ELG1 genotox 3%.
For CCCC(=O)Nc1ccc(Br)cn1 the results were SMN2 splice up 23%, FLuc counter -4%, Luc counter -2%, NPC1 prom act 0%, Rab9 promoter act 24% and ELG1 genotox -7%.
For O=C(NCCc1ccccc1)c1ccc2c(c1)N(Cc1ccccc1)C(=O)c1ccccc1S2=O (stereo unspecified) the results were SMN2 splice up 3% and FLuc counter -4%.
`COc1cc(/C=C/C(=O)c2cccc([N+](=O)[O-])c2)cc(OC)c1OC` gave SMN2 splice up 5%, FLuc counter -1%, Luc counter 1%, NPC1 prom act -2%, Rab9 promoter act -7% and ELG1 genotox -8%.
For N/C(=N\OC(=O)/C=C/c1ccccc1)c1cccnc1 the results were SMN2 splice up 2%, FLuc counter 12µM*, Luc counter -7%, NPC1 prom act 0%, Rab9 promoter act 11% and ELG1 genotox inconclusive.
For COc1ccc2nc(NC(=O)c3ccc(NS(=O)(=O)c4cccs4)cc3)sc2c1 the results were SMN2 splice up -12%, FLuc counter 4.8µM*, Luc counter -1%, NPC1 prom act 3%, Rab9 promoter act -2% and ELG1 genotox -2%.
Screening CC(C)c1ccc(/C=C/C(=O)Nc2nncs2)cc1 returned SMN2 splice up 18µM*, FLuc counter 0.76µM*, Luc counter -2%, NPC1 prom act 0.89µM*, Rab9 promoter act 0.5µM* and ELG1 genotox inconclusive.
CCOC(=O)C1CCN(C(=O)C2CC(=O)N(c3ccc4c(c3)OCCO4)C2)CC1 (stereo unspecified) was read as FLuc counter 6%, NPC1 prom act -4%, Rab9 promoter act 1% and ELG1 genotox -2%.
Screening CN(C)CCCNC(=O)c1ccc(/C=N/O)nc1 returned FLuc counter 11µM*, Luc counter -4%, NPC1 prom act 2.5µM*, Rab9 promoter act 2.8µM* and ELG1 genotox inconclusive.

High-throughput results (PubChem)
